# Data from PubChem BioAssay (NCI).
# This is part of a sample that, as a whole, favours compounds with a hit. Of some 79,000 tested, about 15% had one in any assay. Unmarked numbers belong to inactive results. Calls of active or inactive are those of the source. Cut-off read from the data, not from the text of the source: active = growth inhibition above about 70%; inactive = the rest.
# Tests used:
# [1] = NCI Yeast Anticancer Drug Screen. Data for the rad50 strain (AID 155);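 note: 0% = growth of vehicle-only cultures of the same strain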; conditions: S. cerevisiae rad50 strain growth inhibition, stronger effect = higher value
# Method in brief: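 Yeast carrying a defined DNA repair defect were exposed to test compounds, and growth was compared with vehicle-treated controls to give percent inhibition.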
# [2] = NCI Yeast Anticancer Drug Screen. Data for the mec2-1 strain (AID 157); conditions: S. cerevisiae mec2-1 strain, stronger effect = higher value
# Method in brief: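 mec2-1 yeast strain, carrying an alteration in DNA damage repair or cell cycle control, was exposed to compounds; growth inhibition was measured relative to vehicle-treated controls.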
# [3] = NCI Yeast Anticancer Drug Screen. Data for the sgs1 mgt1 strain (AID 161);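 note: 0% = growth of cultures given vehicle only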; conditions: S. cerevisiae sgs1 mgt1 strain, stronger effect = higher value
# Method in brief: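 Yeast cells carrying a defined DNA-repair defect were exposed to test compounds. Growth inhibition was measured relative to vehicle-treated controls.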
# [4] = NCI Yeast Anticancer Drug Screen. Data for the cln2 rad14 strain (AID 165);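 note: 0% = growth equal to vehicle treated cultures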; conditions: S. cerevisiae cln2 rad14 strain, stronger effect = higher value
# Method in brief: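 Yeast carrying cln2 and rad14 alterations (cell cycle control and DNA damage repair) were exposed to compounds. Growth inhibition was measured against vehicle-treated controls.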
# [5] = NCI Yeast Anticancer Drug Screen. Data for the bub3 strain (AID 167); conditions: S. cerevisiae bub3 mutant strain, stronger effect = higher value
# Method in brief: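 Compounds were applied to a genetically altered yeast strain carrying a cell-cycle control defect. Growth inhibition was scored against vehicle-treated controls.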
# [6] = NCI Yeast Anticancer Drug Screen. Data for the mlh1 rad18 strain (AID 175); conditions: S. cerevisiae mlh1 rad18 strain growth inhibition, stronger effect = higher value
# Method in brief: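 Growth inhibition of the yeast strain was measured after compound exposure and expressed relative to vehicle-treated controls. The strain carries defined defects in DNA damage repair.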
# [7] = at 5.0 µM (retest, dose inferred, filed as 0.5)
# [8] = at 50.0 µM (retest, dose inferred, filed as 5.0)
Compound,"growth inhibition [1, 7]","growth inhibition [1, 8]",growth inhibition ([1]; at 50.0 µM),"growth inhibition [2, 7]","growth inhibition [2, 8]",growth inhibition ([2]; at 50.0 µM),"growth inhibition [3, 7]","growth inhibition [3, 8]",growth inhibition ([3]; at 50.0 µM),"growth inhibition [4, 7]","growth inhibition [4, 8]",growth inhibition ([4]; at 50.0 µM),"growth inhibition [5, 7]","growth inhibition [5, 8]",growth inhibition ([5]; at 50.0 µM),"growth inhibition [6, 7]","growth inhibition [6, 8]",growth inhibition ([6]; at 50.0 µM)
CCCCCC(C)(O)C#CC(C)(O)CCCCC (stereo not given),2%,99% (active),38.8%,5%,99% (active),4.55%,1%,99% (active),30.7%,5%,98% (active),75.7% (active),3%,96% (active),21.3%,2%,99% (active),26.7%
Clc1cc2n[nH]nc2c(Cl)c1Cl,-6%,63%,74.8% (active),6%,84% (active),95.9% (active),16%,83% (active),46.8%,-17%,65%,88.7% (active),-13%,48%,85.8% (active),6%,94% (active),93.3% (active)
NC(N)=Nc1ccc(C(=O)Oc2c(Cl)cc([N+](=O)[O-])cc2Cl)cc1,-30%,46%,48%,-6%,28%,30.2%,4%,65%,71.1% (active),-9%,32%,21.9%,-6%,40%,25.9%,12%,56%,32.9%
CC(=O)Nc1ccc(C#N)c2ccccc12,43%,33%,40.4%,42%,33%,35.8%,0%,29%,23.1%,41%,34%,7.4%,21%,44%,40.8%,35%,35%,19.4%
COc1cccc(=O)cc1,5%,86% (active),83.3% (active),12%,51%,26.4%,11%,83% (active),93.5% (active),7%,32%,19.4%,3%,85% (active),92.9% (active),3%,94% (active),76.4% (active)
CCOC(=O)c1ccc(O)c(OC)c1,-2%,10%,2%,7%,3%,1.5%,3%,2%,-18.6%,-5%,5%,-13.8%,61%,93% (active),90.2% (active),-3%,0%,-7.1%
Cc1c[n+](CC(=O)c2ccc(I)cc2)c(C)s1,0%,13%,-16.2%,-1%,2%,4.1%,-1%,12%,-2.85%,-4%,-5%,46.3%,-2%,9%,1.7%,-2%,-2%,16.8%
C(=C\N1CCCCC1)/c1nnnn1-c1ccccc1,-23%,6%,34.5%,-18%,-21%,54.1%,-31%,-18%,71.9% (active),-17%,-22%,11.8%,-29%,-31%,54.6%,-4%,1%,72.7% (active)
O=C1C(Br)=C(C2CCCCC2)C(=O)c2ccccc21,54%,99% (active),101% (active),59%,100% (active),99.7% (active),78% (active),99% (active),99.6% (active),20%,99% (active),100% (active),24%,100% (active),99.5% (active),83% (active),99% (active),99.2% (active)
Cc1cc(N=O)c(NO)cc1C,3%,29%,95.8% (active),16%,29%,79.7% (active),6%,22%,79.7% (active),2%,16%,65.7%,28%,61%,92.5% (active),18%,81% (active),88.8% (active)
C/C([O-])=C1\Cc2ccccc2C1=O.C/C([O-])=C1\Cc2ccccc2C1=O.CC[O-].CC[O-].[Ti+4],25%,25%,89% (active),17%,17%,89.4% (active),4%,4%,91.5% (active),4%,4%,81% (active),4%,4%,88.6% (active),20%,20%,90.7% (active)
NSc1ccc(N)s1,-1%,11%,37%,6%,12%,28.9%,1%,13%,50.6%,-7%,6%,36.9%,-3%,14%,87.7% (active),-1%,12%,58.6%
C/C(=N/NC(=S)Nc1cccc(C)c1)c1ccccn1,62%,99% (active),80.2% (active),91% (active),99% (active),85.9% (active),75% (active),99% (active),88.3% (active),94% (active),99% (active),88.9% (active),96% (active),99% (active),90.3% (active),68%,99% (active),91% (active)
C[Si](C)c1cccc(Cl)c1,2%,5%,0.25%,0%,4%,0.45%,-1%,-3%,6.9%,8%,6%,13.8%,1%,0%,7.55%,-29%,1%,-0.75%
C=C1CCC[C@@H]2[C@@](C)(CC3=CC(=O)C=CC3=O)C(C)CC[C@]12C (stereo not given in full),39%,96% (active),98.5% (active),43%,96% (active),88.7% (active),54%,97% (active),98.7% (active),7%,93% (active),95.2% (active),27%,96% (active),98.6% (active),55%,95% (active),98.5% (active)
CN(C)c1ccc(N=Nc2ccc(/C=C3\CCOC3=O)cc2)cc1,-4%,4%,-3.65%,-5%,-1%,19.4%,-6%,-6%,-0.65%,-3%,4%,37.2%,-3%,7%,-2.45%,-1%,3%,12.4%
CCc1c(O)c(O)c(C(C)=O)c2c(O)c(-c3c(C)cc4c(CC)c(O)c(O)c(C(C)=O)c4c3O)c(C)cc12,-13%,96% (active),94.2% (active),9%,96% (active),95.3% (active),-10%,96% (active),95.2% (active),-20%,94% (active),92.9% (active),11%,97% (active),95.7% (active),7%,96% (active),95.5% (active)
Cc1ccc(C(c2ccc(N(C)C)cc2)c2ccc(N(C)C)cc2)cc1,97% (active),89% (active),94.5% (active),99% (active),92% (active),94.7% (active),99% (active),95% (active),93.8% (active),78% (active),69%,69%,98% (active),92% (active),94.7% (active),98% (active),92% (active),92.7% (active)
CC(=O)N=C1N(/C=C2\C(=O)Oc3ccccc3C2=O)C(=O)/C(=C/c2cccc(Cl)c2Cl)N1C,5%,89% (active),-7.75%,12%,61%,0.2%,-12%,8%,28.2%,7%,25%,-21.8%,-11%,17%,-37.5%,13%,95% (active),-22.4%
CC(=O)c1c2c(cc3c1CC1(C3)Cc3cc4c(c(C(=O)O)c3C1)CCCC4)CCCC2 (stereo not given) (tested in a mixture with another compound),90% (active),99% (active),77.7% (active),84% (active),99% (active),97% (active),94% (active),99% (active),97.8% (active),94% (active),99% (active),97.9% (active),82% (active),99% (active),96% (active),96% (active),99% (active),98% (active)
